Measured values published in PubChem BioAssay (NCATS).
Records with an inconclusive call do not appear. Active and inactive are the calls of the source. Unless noted, calls come from the whole dose curve; as a rule, active = well fitted curve in the direction sought with a large enough effect; inconclusive = small, poorly fitted or top-dose-only effect, or another doubt; inactive = no such curve, though single readings can be large; an effect the other way counts as inactive or inconclusive.

Tests used:
[1] = NS1 protein of Zika virus - qHTS assay to identify small molecule inhibitors in human HEK 293 cells (AID 1347053);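 note: plate controls were infected untreated cells for no effect and uninfected cells for full effect; nearly all actives have a fitted effect of over 55% in size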
Procedure, shortened: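 Inhibition of NS1 expression was scored in HEK 293 cells given compound 1 h ahead of MR766 virus (MOI = 0.5). Following 24 h at 37 C, two anti-NS1 antibodies generated a TR-FRET signal, scaled between uninfected and infected controls.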

[2] = molecular target: T1, Tyrosine-protein phosphatase non-receptor type substrate 1 (Homo sapiens) + Leukocyte surface antigen CD47 (Homo sapiens) (UniProt P78324+Q08722); assay: CD47-SIRPalpha protein protein interaction - Alpha assay qHTS validation (AID 1347059);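 note: bead proximity luminescence from CD47 binding SIRPalpha after compound preincubation with SIRPalpha; % is set by controls: 0 for no effect and ±100 for the full control effect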
Procedure, shortened: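 Binding is measured by AlphaScreen proximity: Ni-NTA acceptor beads capture His-CD47, streptavidin donor beads capture biotin-SIRPalpha. Each of three additions (SIRPalpha with compound, CD47, beads) incubates 30 min at room temperature protected from light.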

[3] = molecular target: Parathyroid hormone/parathyroid hormone-related peptide receptor (Homo sapiens) (UniProt Q03431); assay: qHTS for PTHR1 Agonists: Optimization Screen against the NCGC LOPAC library (AID 1347079);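 note: GloSensor cAMP luminescence in HEK-293 GP2 cells expressing human PTHR1 with IBMX; 0% is about no effect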
Procedure, shortened: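 Agonist readout: GloSensor cAMP luminescence, read after 15 min at room temperature. HEK-293-derived GP2 line carries PTHR1; compounds tested as a titration for 1 hr at 37C in presence of IBMX. M-PTH (1-15) served as control.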

[4] = molecular target: Furin (Homo sapiens) (UniProt P09958); assay: Furin counterscreen qHTS for Zika virus inhibitors (AID 1347149);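 note: purified recombinant full-length human furin enzyme at 5 nM; fluorescence gain from furin cutting a BOC-RVRR-AMC peptide substrate over 15 min; top concentration of the series differs between compounds; plate controls were no-inhibitor control for no effect and no-enzyme control for full effect; nearly all actives have a fitted effect of over 70% in size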
Procedure, shortened: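 Fluorogenic cleavage of BOC-RVRR-AMC (2 microM final, Km ~15 µM) was monitored (ex 340, em 450 nm) at 37C after 15 min RT preincubation of 5 nM furin with compounds in HEPES pH 7.0 buffer with CaCl2 and Triton X-100. Percent inhibition was fitted to a 4-parameter Hill curve.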

[5] = ZIKV-mCherry secondary qHTS for Zika virus inhibitors (AID 1347158); note: top concentration of the series differs between compounds
Procedure, shortened: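 Vero cells (5,000/well) were given compound, then infected with ZIKV-mCherry at MOI 1 for 48–72 h at 37 °C. After PFA fixation and Hoechst staining, imaging gave percent mCherry-positive cells. The positivity threshold was RFU above 450, 3 SD over negative controls.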

[6] = tested on: Zika virus NS2B-NS3 protease (linked); assay: 384 well plate NINDS AMC confirmatory qHTS for Zika virus inhibitors (AID 1347163); note: potency is the fitted concentration of half-maximal effect; nearly all actives have a fitted effect of over 50% in size
Procedure, shortened: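 Linked NS2B-NS3 protease (final 5 nM, 30 nM or 60 nM) was preincubated with compounds (final up to 1 mM) for ~15 minutes. Ac-VKTGKR-AMC substrate (final 30 microM) then reacted for 25 minutes at room temperature in the dark. Fluorescence (ex 355/em 460 nm) was normalized to no-enzyme and no-inhibitor controls.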

[7] = tested on: Zika virus NS2B-NS3 protease (linked construct); assay: 384 well plate NINDS Rhodamine confirmatory qHTS for Zika virus inhibitors (AID 1347164);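 note: fluorescence from protease cleavage of Ac-LKRR-rhodamine 110 substrate; nearly all actives have a fitted effect of over 65% in size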; note: potency is the fitted concentration of half-maximal effect
Procedure, shortened: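 Linked protease at a final 5 nM, 30 nM or 60 nM was preincubated ~15 min with compounds, then given 10 microM Ac-LKRR-Rhodamine 110. Fluorescence (ex 485/em 538 nm) after 25 min in the dark at room temperature.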

[8] = molecular target: Lysine-specific demethylase 5B (Homo sapiens) (UniProt Q9UGL1); assay: Optimization screen for KDM5B Histone Demethylases FDH coupled qHTS against the LOPAC library (AID 1347166); conditions: KDM5B demethylation, FDH-coupled NADH fluorescence (FDH is formaldehyde dehydrogenase); at 57.5 µM (top of the series); note: 0% is about no effect
Procedure, shortened: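 KDM5BDeltaAP (200nM final) preincubated 10 min with compound, then 12.5uM H3K4Me3, 25uM a-ketoglutarate, ascorbate, Fe(II), NAD+ and FDH added; 50mM HEPES pH 7.5, 0.01% Tween-20. NADH fluorescence (340/450 nm) change over 30 min, room temperature.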

[9] = Vero cells viability qHTS for Zika virus inhibitors (AID 1347167); note: % is set by controls: 0 for no effect and ±100 for the full control effect
Procedure, shortened: (§1)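 Compounds were tested in concentration series on cells grown in DMEM containing 4% FBS. After 24 to 48 hours, cellular ATP was measured by luminescence with CellTiter Glo.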

[10] = HepG2 cells viability qHTS for Zika virus inhibitors (AID 1347168); note: % is set by controls: 0 for no effect and ±100 for the full control effect
Procedure, shortened: as §1

[11] = molecular target: T1, Tyrosine-protein phosphatase non-receptor type substrate 1 (Homo sapiens) + Leukocyte surface antigen CD47 (Homo sapiens); assay: CD47-SIRPalpha protein protein interaction - LANCE assay qHTS validation (AID 1347057; active = well fitted curve in the direction sought with a large enough effect in the signal ratio, with a control signal flat, not every such curve was filed as active; the % refers to the signal ratio; note: 0% is about no effect)
Procedure, shortened: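 First, His-tagged CD47 and Eu-labelled anti-His antibody met the compound for 30 min; next, site-specifically biotinylated SIRPalpha was added for 30 min; finally streptavidin-APC was added before reading the TR-FRET ratio.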

[12] = tested on: Zika virus NS2B-NS3 protease (unlinked); assay: Optimization of GU AMC qHTS for Zika virus inhibitors: Unlinked NS2B-NS3 protease assay (AID 1347151); note: nearly all actives have a fitted effect of over 80% in size; note: potency is the fitted concentration of half-maximal effect
Procedure, shortened: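 Noncovalent complex of NS2B hydrophilic domain and NS3 protease domain, 25 nM final, in 10 mM Tris-HCl pH 8.0, 0.01% Tween 20. AMC fluorescence change over 15 min at room temperature was fitted to a 4-parameter Hill equation.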

[13] = tested on: Zika virus NS2B-NS3 protease; assay: Primary screen GU AMC qHTS for Zika virus inhibitors (AID 1347154);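 note: 0% = no-inhibitor control and -100% = no-enzyme control; nearly all actives have a fitted effect of over 70% in size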
Procedure, shortened: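 Fluorogenic AMC-substrate cleavage by noncovalent NS2B-NS3 protease complex (25 nM, pH 8.0 Tris buffer with Tween 20) followed for 15 minutes at room temperature (~20% conversion). Percent inhibition from ex340/em450 signal change, fitted by 4-parameter Hill equation.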

[14] = molecular target: T1, Tyrosine-protein phosphatase non-receptor type substrate 1 (Homo sapiens) + Leukocyte surface antigen CD47 (Homo sapiens); assay: CD47-SIRPalpha protein protein interaction - HTRF assay qHTS validation (AID 1347058; active = well fitted curve in the direction sought with a large enough effect in the signal ratio, not every such curve was filed as active; the % refers to the signal ratio;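 note: recombinant soluble extracellular CD47 with His tag and biotinylated SIRPalpha domains; 0% is about no effect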)
Procedure, shortened: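 TR-FRET read (Ch1/Ch2 ratio) of soluble extracellular CD47 and Avi-biotinylated SIRPalpha domains in PBS pH 7.4 with 0.05% IGEPAL; 7-point compound titration. Sequential 30 min room-temperature steps; non-biotinylated SIRPalpha as control inhibitor.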

[15] = molecular target: N-terminal Xaa-Pro-Lys N-methyltransferase 1 (Homo sapiens) (UniProt Q9BV86); assay: qHTS Assay for Inhibitors of N-terminal methyltransferase 1 (NTMT1): LOPAC validation of the NTMT1 SAHH-coupled ThioGlo3 Assay (AID 1347143);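 note: SAH from peptide methylation measured as thiol fluorescence via SAHH coupling and ThioGlo3; nearly all actives have a fitted effect of over 70% in size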; note: potency is the fitted concentration of half-maximal effect
Procedure, shortened: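 Inhibition of NTMT1 methylation of peptide SPKRIA is followed by converting SAH with SAHH and labelling the released thiol with ThioGlo3. Plates are read at 340/450nm before and 30 min after reagent addition, both at room temperature.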

[16] = Confirmatory screen GU Rhodamine qHTS for Zika virus inhibitors qHTS (AID 1347157); note: potency is the fitted concentration of half-maximal effect; nearly all actives have a fitted effect of over 70% in size
Procedure, shortened: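 A qHTS format was used, with compound concentrations ranging up to 114 microM. Each compound was preincubated with 25 nM NS2B-NS3 protease, and the substrate was then added at 1.5 microM. Curves were fitted with a 4-parameter Hill model.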

T1 sequence (P78324 whole entry, looked up): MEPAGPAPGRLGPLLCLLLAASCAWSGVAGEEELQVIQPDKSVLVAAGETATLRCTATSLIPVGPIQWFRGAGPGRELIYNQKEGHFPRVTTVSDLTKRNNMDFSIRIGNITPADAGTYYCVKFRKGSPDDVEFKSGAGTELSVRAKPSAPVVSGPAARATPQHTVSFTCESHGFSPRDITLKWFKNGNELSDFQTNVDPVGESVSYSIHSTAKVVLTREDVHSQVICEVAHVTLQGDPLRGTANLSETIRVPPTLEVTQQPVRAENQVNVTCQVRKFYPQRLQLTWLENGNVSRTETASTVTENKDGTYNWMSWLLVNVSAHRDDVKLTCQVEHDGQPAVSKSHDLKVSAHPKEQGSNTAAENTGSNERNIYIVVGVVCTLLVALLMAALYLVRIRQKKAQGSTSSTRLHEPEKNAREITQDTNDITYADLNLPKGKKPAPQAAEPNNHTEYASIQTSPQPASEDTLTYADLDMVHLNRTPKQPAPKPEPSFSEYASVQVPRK
T1 sequence (Q08722 whole entry, looked up): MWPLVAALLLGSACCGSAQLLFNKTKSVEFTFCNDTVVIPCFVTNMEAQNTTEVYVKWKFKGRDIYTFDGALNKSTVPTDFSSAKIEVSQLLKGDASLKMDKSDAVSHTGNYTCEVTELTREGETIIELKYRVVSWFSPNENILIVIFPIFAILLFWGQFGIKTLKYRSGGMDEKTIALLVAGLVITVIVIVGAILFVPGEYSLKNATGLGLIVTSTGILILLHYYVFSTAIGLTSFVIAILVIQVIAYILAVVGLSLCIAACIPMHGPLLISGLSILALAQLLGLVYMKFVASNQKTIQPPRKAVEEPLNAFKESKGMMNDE
Chain of Parathyroid hormone/parathyroid hormone-related peptide receptor (Homo sapiens) (Q03431 whole entry, looked up): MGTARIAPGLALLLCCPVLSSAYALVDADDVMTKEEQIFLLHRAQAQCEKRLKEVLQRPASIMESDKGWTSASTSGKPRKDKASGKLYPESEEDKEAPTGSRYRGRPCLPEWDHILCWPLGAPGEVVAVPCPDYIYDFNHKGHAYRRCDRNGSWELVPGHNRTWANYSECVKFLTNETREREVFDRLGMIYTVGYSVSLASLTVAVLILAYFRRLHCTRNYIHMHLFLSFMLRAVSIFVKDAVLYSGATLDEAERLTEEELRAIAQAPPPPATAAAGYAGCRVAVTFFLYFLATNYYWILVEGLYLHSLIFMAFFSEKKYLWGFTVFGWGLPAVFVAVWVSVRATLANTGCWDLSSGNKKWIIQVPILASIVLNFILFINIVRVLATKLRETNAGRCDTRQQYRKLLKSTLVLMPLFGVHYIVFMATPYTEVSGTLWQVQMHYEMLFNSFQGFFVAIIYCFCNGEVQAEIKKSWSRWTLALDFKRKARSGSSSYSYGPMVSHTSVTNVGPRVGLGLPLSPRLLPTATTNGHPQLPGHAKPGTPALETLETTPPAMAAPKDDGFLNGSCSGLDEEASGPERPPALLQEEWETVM
Chain of N-terminal Xaa-Pro-Lys N-methyltransferase 1 (Homo sapiens) (Q9BV86 whole entry, looked up): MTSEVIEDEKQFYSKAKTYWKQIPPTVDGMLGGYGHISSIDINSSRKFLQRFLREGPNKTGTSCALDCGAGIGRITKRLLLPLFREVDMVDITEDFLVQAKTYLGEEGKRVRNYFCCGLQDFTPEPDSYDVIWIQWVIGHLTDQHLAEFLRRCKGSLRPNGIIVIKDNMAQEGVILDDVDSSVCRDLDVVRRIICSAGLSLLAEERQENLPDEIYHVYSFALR
Chain of Lysine-specific demethylase 5B (Homo sapiens) (Q9UGL1 whole entry, looked up): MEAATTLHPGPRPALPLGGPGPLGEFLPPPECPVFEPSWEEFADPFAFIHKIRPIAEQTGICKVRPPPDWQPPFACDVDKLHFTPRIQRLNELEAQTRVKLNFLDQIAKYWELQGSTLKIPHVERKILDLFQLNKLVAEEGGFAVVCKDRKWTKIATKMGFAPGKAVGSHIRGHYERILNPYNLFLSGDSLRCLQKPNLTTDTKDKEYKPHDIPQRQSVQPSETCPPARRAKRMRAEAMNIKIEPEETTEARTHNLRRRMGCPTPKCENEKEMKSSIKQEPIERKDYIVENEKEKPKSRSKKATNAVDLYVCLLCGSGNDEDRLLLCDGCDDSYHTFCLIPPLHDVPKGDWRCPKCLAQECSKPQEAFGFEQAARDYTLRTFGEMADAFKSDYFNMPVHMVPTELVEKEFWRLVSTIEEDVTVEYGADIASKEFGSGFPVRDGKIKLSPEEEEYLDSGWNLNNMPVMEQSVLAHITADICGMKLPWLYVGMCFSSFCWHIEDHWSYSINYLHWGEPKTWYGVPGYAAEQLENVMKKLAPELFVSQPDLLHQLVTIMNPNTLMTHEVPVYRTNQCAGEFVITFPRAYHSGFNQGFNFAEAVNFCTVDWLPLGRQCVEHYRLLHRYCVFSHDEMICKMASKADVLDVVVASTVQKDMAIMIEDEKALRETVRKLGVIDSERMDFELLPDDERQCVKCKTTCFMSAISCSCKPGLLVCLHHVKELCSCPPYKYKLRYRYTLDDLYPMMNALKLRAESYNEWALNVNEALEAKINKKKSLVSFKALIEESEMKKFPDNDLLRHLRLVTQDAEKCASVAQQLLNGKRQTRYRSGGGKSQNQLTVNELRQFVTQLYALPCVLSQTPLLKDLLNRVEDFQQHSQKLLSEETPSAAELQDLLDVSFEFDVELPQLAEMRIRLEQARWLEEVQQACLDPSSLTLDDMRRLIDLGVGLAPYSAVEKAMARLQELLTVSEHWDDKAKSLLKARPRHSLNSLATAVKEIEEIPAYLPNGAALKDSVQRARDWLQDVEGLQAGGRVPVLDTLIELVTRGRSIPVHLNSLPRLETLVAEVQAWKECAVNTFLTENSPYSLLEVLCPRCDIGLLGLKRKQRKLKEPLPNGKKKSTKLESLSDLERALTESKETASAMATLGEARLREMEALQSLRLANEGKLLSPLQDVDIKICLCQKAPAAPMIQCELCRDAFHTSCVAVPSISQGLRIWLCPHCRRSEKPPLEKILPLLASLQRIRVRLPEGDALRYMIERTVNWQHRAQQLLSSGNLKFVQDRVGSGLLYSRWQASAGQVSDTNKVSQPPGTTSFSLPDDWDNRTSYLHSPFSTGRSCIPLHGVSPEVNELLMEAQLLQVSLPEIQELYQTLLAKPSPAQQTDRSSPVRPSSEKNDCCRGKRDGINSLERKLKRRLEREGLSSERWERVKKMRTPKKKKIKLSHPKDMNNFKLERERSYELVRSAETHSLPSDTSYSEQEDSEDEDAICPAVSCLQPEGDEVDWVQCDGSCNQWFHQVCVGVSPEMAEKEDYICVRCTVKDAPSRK
Chain of Furin (Homo sapiens) (P09958 whole entry, looked up): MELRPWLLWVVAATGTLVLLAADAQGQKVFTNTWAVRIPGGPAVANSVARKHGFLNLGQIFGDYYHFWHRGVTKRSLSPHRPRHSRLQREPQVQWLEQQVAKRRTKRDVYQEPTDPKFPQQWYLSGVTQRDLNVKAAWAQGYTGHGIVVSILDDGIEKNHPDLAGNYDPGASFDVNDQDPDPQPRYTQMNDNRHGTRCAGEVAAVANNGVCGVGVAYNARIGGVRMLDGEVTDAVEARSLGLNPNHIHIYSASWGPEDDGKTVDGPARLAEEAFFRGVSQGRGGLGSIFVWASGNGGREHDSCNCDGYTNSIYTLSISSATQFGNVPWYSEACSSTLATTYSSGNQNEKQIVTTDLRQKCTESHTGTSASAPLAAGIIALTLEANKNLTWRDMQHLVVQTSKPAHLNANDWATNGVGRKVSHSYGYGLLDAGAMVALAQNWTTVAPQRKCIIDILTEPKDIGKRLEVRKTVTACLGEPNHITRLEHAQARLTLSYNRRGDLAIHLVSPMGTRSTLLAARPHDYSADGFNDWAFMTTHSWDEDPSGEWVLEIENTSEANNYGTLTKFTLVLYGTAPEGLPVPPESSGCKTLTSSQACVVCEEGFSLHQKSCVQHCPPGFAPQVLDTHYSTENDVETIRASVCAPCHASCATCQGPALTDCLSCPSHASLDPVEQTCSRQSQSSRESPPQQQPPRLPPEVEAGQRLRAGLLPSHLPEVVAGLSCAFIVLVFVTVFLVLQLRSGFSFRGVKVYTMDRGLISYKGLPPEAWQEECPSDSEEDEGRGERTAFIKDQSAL

O=C1NC(=O)c2cc(Nc3ccccc3)c(Nc3ccccc3)cc21
active: Potency [6] 12.6 µM
inactive: Potency [1] | Potency [2] | Potency [3] | Potency [4] | Potency [5] | Potency [7] | activity, negative = inhibition [8] -17.6% | Potency [9] | outcome [10]

O=S(=O)(c1cccc2c(Cl)cccc12)N1CCCNCC1
inactive: Potency [11] | Potency [2] | Potency [12] | Potency [13] | activity, negative = inhibition [8] 1.08%

CCCCOC(=O)NS(=O)(=O)c1sc(CC(C)C)cc1-c1ccc(Cn2c(CC)nc3c(C)cc(C)nc32)cc1
inactive: Potency [11] | outcome [14] | Potency [2] | Potency [3] | Potency [15] | Potency [12] | activity, negative = inhibition [8] -19.3%

CC(C)(C)c1ccc(/C=C/C(=O)Nc2ccc3c(c2)OCCO3)cc1
inactive: Potency [1] | Potency [11] | Potency [3] | Potency [12] | activity, negative = inhibition [8] -12.1%

COc1cc(CC(=O)O)ccc1O
inactive: Potency [11] | outcome [14] | Potency [3] | Potency [15] | Potency [12] | Potency [13] | activity, negative = inhibition [8] -5.93%

COc1ccc(NC(=O)c2ccc(-c3ccc(-c4noc(C)n4)cc3C)cc2)cc1N1CCN(C)CC1
inactive: Potency [11] | outcome [14] | Potency [15] | Potency [13] | activity, negative = inhibition [8] -1.51%

CC(=O)/C(C)=N/O
inactive: Potency [1] | outcome [14] | Potency [3] | Potency [15] | activity, negative = inhibition [8] -0.876%

c1ccc(CN2CCC3(CCCc4ccccc43)CC2)cc1
inactive: Potency [11] | outcome [14] | Potency [12] | activity, negative = inhibition [8] -0.246%
active: Potency [15] 50.1 µM

O=c1[nH]c(=O)c2nc3ccccc3nc2[nH]1
inactive: Potency [1] | Potency [11] | Potency [3] | Potency [13]
active: Potency [15] 56.2 µM | Potency [12] 26.7 µM

CC[C@@H]1Cc2cc(O)ccc2C2=C1c1ccc(O)cc1C[C@H]2CC
inactive: Potency [1] | Potency [3] | Potency [12]
active: Potency [15] 79.4 µM

Nc1ccc2c3c(cccc13)C(=O)NC2=O
inactive: Potency [1] | Potency [2] | Potency [3] | Potency [15] | activity, negative = inhibition [8] -16.6%

CCC1(O)CC2CN(CCc3c([nH]c4ccccc34)[C@@](C(=O)OC)(c3cc4c(cc3OC)N(C)C3[C@]45CCN4CC=C[C@@](CC)([C@@H](OC(C)=O)[C@]3(O)C(=O)OC)[C@H]45)C2)C1 (stereo partly drawn)
inactive: Potency [3] | activity, negative = inhibition [8] -13.4%

NS(=O)(=O)c1cccc2c1c([N+](=O)[O-])cc1nc(O)c(O)nc12
inactive: Potency [1] | Potency [2] | Potency [3] | Potency [12] | Potency [13]
active: Potency [15] 50.1 µM

Cc1nc(N=Nc2ccc(S(=O)(=O)O)cc2S(=O)(=O)O)c(COP(=O)(O)O)c(C=O)c1O
inactive: Potency [1] | Potency [11] | Potency [3] | Potency [15] | Potency [4] | Potency [12] | Potency [13] | Potency [5] | activity, negative = inhibition [8] -11.6%
active: Potency [16] 7.94 µM | Potency [6] 39.8 µM | Potency [7] 3.98 µM

COc1ccc(-c2cc3ncc(C)n3c(Nc3ncccc3C(N)=O)n2)cc1OC
active: Potency [15] 56.2 µM
inactive: Potency [1] | Potency [11] | Potency [3]
